Screening results (PubChem)
Rows were chosen to be rich in hits. Some 19% of all compounds tested hit in one or more screens of this group.
HT1080 IDH1KD tx = toxicity to HT-1080 IDH1 knockdown cells (counter line). Potency, µM (titrated, usually from 46.1 µM), inactives show top-dose activity, negative = toxicity, usual class: cytotoxic. 360,000 tested, 2% active. HT-1080 IDH1 knockdown viability, ATP luminescence, 48 h. AID 686971;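 also: potency is read from the fitted curve at half-maximal effect; 0% = DMSO wells and -100% = cell-free medium wells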
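Knockdown cells (IDH1KD HT-1080) received compounds 2 h after plating at 750 cells/well and were kept 48 h at 37 °C in 5% FBS RPMI. A CellTiter-Glo luminescence read gave % activity for curve fitting.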
IL1B secr inh = inhibitors of inflammasome signaling (IL-1 beta secretion); THP-1 LPS/ATP IL-1B secretion, AlphaLISA, 16 h; active compounds read low; activity change, % at 57.5 µM; 360,000 tested, 4.7% active; AID 743279; in the data active = activity change below about -50%; inconclusive = mostly about -30% to -49%
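Secreted IL-1B measured by AlphaLISA bead assay after 16 h compound exposure of THP-1 cells; compounds (final up to 57.5 uM) added 1 h before LPS (250 ng/mL) and ATP (1.25 mM) stimulation; lower signal means less secretion.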
DT40 TDP1 no CPT = qHTS for Inhibitors of human tyrosyl-DNA phosphodiesterase 1 (TDP1): qHTS in cells in absence of CPT; DT40 Tdp1-/- hTDP1 cells, no CPT, ATP luminescence, 48 h; Potency, µM (highest dose often 46.2 µM), inactives show at the highest dose activity change, negative = growth inhibition, usual class: inhibitors; 420,000 tested, 15% active; also: potency is read from the fitted curve at half-maximal effect; nearly all actives have a fitted effect of over 55% in size
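Luminescent ATP content (CellTiter-Glo) served as the growth readout. Knockout chicken DT40 cells expressing human TDP1 were exposed to compounds without camptothecin for a minimum 48 hr at 37 °C.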
DT40 TDP1 CPT = growth inhibition of DT40 Tdp1-/-;hTDP1 cells with camptothecin (screen for TDP1 inhibitors). 420,000 tested, 12% active. AID 686979. chicken DT40 Tdp1-/-;hTDP1 cells + 20 nM CPT, ATP luminescence, 48 h. Potency, µM (highest dose often 46.2 µM), inactives show at the top dose activity change, negative = growth inhibition, most hits filed as inhibitors; also: potency is read from the fitted curve at half-maximal effect; nearly all actives have a fitted effect of over 55% in size
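Chicken DT40 Tdp1-/- cells stably complemented with human TDP1 were seeded at 400 cells/well in medium containing 20 nM camptothecin, exposed to pin-transferred compounds, and grown at 37 °C for at least 48 hr. Viability was read as ATP luminescence.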
HT1080-NT tox = kills 2HG-producing HT-1080-NT fibrosarcoma cells; HT-1080-NT fibrosarcoma viability, CellTiter-Glo ATP luminescence, 48 h; Potency, µM (doses to about 46.1 µM), without a hit: at the highest dose activity, negative = less viability, most hits filed as cytotoxic; 360,000 tested, 1.6% active; AID 686970;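 also: NT is the 2HG producing partner of a matched IDH1 knockdown line; potency is read from the fitted curve at half-maximal effect; 0% = DMSO-treated cells and -100% = media-only wells without cells; nearly all actives have a fitted effect of over 55% in size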
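Toxicity toward the 2HG-producing NT line was scored as %Activity, normalised to DMSO and no-cell wells, from CellTiter-Glo luminescence after 48 hours' treatment.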
An asterisk follows results filed as active; ? = inconclusive; . = no result shown; ! = a repeat was not active. Unless noted, calls follow the shape of the dose curve; as a rule, active = well fitted curve in the direction sought with a large enough effect; inconclusive = small, poorly fitted or top-dose-only effect, or another doubt; inactive = no such curve, though single readings can be large; an effect the other way counts as inactive or inconclusive. Unless noted, % is scaled to controls: 0 for no effect and ±100 for the full control effect.

SMILES | HT1080 IDH1KD tx | IL1B secr inh | DT40 TDP1 no CPT | DT40 TDP1 CPT | HT1080-NT tox
CC(NCCS(=O)(=O)c1ccc(Cl)cc1)c1cccc(Cl)c1 (configuration not stated) | -11% | -60* | ? | 0% | -8%
Cc1ccc(-c2cc3nc(-c4ccccc4)cc(N4CCOCC4)n3n2)cc1 | -4% | -14 | ? | -29% | -4%
O=c1[nH]cc(CCCc2ccccc2)c(=O)[nH]1 | 2% | 6 | -7% | 0% | -2%
COc1cccc(C(O)c2nc(-c3cccc(F)c3)cs2)c1 (configuration not stated) | -23% | 24 | ? | ? | -23%
O=C(NCCc1ccc(Cl)cc1)c1nnc(Cc2ccc(Cl)cc2Cl)o1 | . | . | -18% | 2% | .
Cc1cc(-c2ccc(C)c(S(=O)(=O)Nc3cccc(CN4CCCC4)c3)c2)on1 | -2% | 10 | -13% | -14% | -13%
Cc1cc(N2CCN(C/C=C/c3ccccc3)CC2)n2ncnc2n1 | -8% | -21 | 10µM* | 16µM* | 0%
Cc1cc(C)c2c(=O)n(CC(=O)NC3CCCC3)sc2n1 | 16% | -2 | 4.1µM* | 2.9µM* | 17%
C=CCc1ccc(OCCN2CCc3ccccc3C2)c(OC)c1 | -13% | -2 | 16µM* | ? | -10%
Cc1ccc(C(=O)NC(=S)Nc2ccc(CN3CCCCC3)cc2)c(C)c1 | ? | -53* | ? | -27% | ?
CCn1c(COc2ccc(Cl)cc2)nnc1SC1CCc2ccccc2C1=O (configuration not stated) | -11% | 17 | 21µM* | ? | 0%
COc1cc2nc(N3CCCN(C)CC3)nc(Nc3ccncc3)c2cc1OC | . | . | 7.9µM* | 3.2µM* | .
COc1cc2c(cc1OC)C(c1ccccc1OC(C)C)CC(=O)N2 (configuration not stated) | 24% | 60 | 15µM* | ? | 6%
CCc1nnc(NC(=O)c2cc(S(=O)(=O)N(C)c3ccc(OC)cc3)ccc2Cl)s1 | 2% | 26 | 3% | 10% | 3%
Cc1cc(C=O)c(C)n1-c1ccc(N2CCOCC2)c([N+](=O)[O-])c1 | -13% | -4 | ? | ? | -9%
O=c1c(-c2cccs2)nc2ccccc2n1C(c1ccccn1)c1nc2ccccc2[nH]1 (configuration not stated) | -17% | -8 | 15µM* | ? | -1%
COc1ccc(N=Cc2ccc(N(CCC#N)CCC#N)cc2)cc1 | 7% | 2 | -19% | 5% | ?
CNS(=O)(=O)Cc1ccc2[nH]cc(CCN(C)C)c2c1 | -29% | ? | 4.6µM*! | 5.8µM*! | -20%
Cc1sc2ncnc(N3CCC(C(=O)NNC(=O)c4ccccc4Cl)CC3)c2c1C | -2% | -14 | 21µM* | 15µM* | 5%
COCCCN(C(=O)c1ccccc1F)c1nc(-c2ccc(OC)cc2)cs1 | -12% | -17 | ? | ? | -9%
O=C(c1cc(-c2ccco2)nc2ccccc12)N1CCN(c2ccc(F)cc2)CC1 | 1% | -9 | 13µM* | 21µM* | -4%
CC(C)Cn1c(N)c(C(=O)COC(=O)c2c(O)c(Cl)cc(Cl)c2Cl)c(=O)n(C)c1=O | -1% | 0 | 18% | 5% | 0%
CCc1ccc(-c2cc(C)no2)cc1S(=O)(=O)N1CCN(c2cccc(Cl)c2)CC1 | . | . | 0.65µM* | 1µM* | .
COc1ccc(-c2c(-c3ccccc3OC)oc3ccccc23)cn1 | 17% | 16 | ? | ? | 8%
O=C1CCN(CCc2ccccc2)CCN1[C@H](COc1ccccc1)c1ccccc1 | -10% | -3 | 14µM* | 15µM* | -3%
SMILES | HT1080 IDH1KD tx | IL1B secr inh | DT40 TDP1 no CPT | DT40 TDP1 CPT | HT1080-NT tox
O=C1N/C(=N/N=C/c2ccco2)SC1Cc1ccccc1 (configuration not stated) | -2% | 31 | ? | -18% | 0%
COc1ccc(CCNCc2cc(C)n(-c3ccc(OC)cc3)c2C)cc1 | -20% | -29 | ? | 16µM* | -24%
COC(=O)c1ccccc1NC(=O)c1ccc(COc2ccc(C)c(C)c2)o1 | -1% | -3 | 13µM* | ? | -1%
COC(=O)c1c(SCC(=O)Nc2cccc(Cl)c2C)[nH]c2ccccc2c1=O | . | . | ? | 23µM* | .
Cc1cc(C)c2nc(SCC(=O)Nc3ccccc3N3CCOCC3)c(C#N)cc2c1 | 2% | 41 | ? | ? | 5%
CC(C)NS(=O)(=O)c1ccc(OCC(=O)N2CCCC2)cc1 | 6% | 10 | -15% | -9% | 10%
CCN1C(=O)[C@H]2[C@@H](c3ccc(-c4ccc(F)cc4)cc3)N3CCCC[C@@]3(C(=O)OC)[C@H]2C1=O | -13% | -18 | ? | ? | -15%
COc1cccc(-c2ccc(NC(=O)C3CCCN(Cc4nccn4C)C3)cc2)c1 (configuration not stated) | -2% | 0 | ? | ? | -7%
Cc1ccc(NC(=O)c2ccc3nc(N4CCOCC4)sc3c2)c(Cl)c1 | 3% | -9 | ? | -12% | -2%
Cc1ccc(-c2nc3cc(Cl)ccc3o2)cc1NC(=O)COc1ccc(F)cc1 | . | . | 1% | -28% | .
COc1ccc(C)c2sc(N(Cc3cccnc3)C(=O)C3CCCCC3)nc12 | . | . | 15µM* | 18µM* | .
Cc1ccccc1CN1CCN(CC(=O)NCc2ccccc2Cl)C1=O | . | . | -21% | 1% | .
COc1cc(CN2CCN(c3cccc(C)c3C)CC2)cc(Br)c1O | ? | ? | 21µM* | 13µM* | ?
Cc1[nH]c2ccccc2c1CN1CCN(c2ccccn2)CC1 | 1% | . | 5.2µM* | 2.3µM* | 7%
CCOc1ccc(Cl)cc1S(=O)(=O)n1nnc2ccccc21 | 21% | 28 | ? | 16µM* | 11%
CC(C)NC(=O)C(c1ccc(F)cc1)N(C(=O)CCC(=O)Nc1ccccn1)c1cccc(F)c1 (configuration not stated) | 8% | -19 | -12% | ? | 0%
O=C(/C=C/c1ccc([N+](=O)[O-])s1)N1CCN(c2ccccc2)CC1 | 0% | -12 | 16µM* | ? | -1%
Cc1ccsc1CCN1C(=O)N(c2ccccc2)C(=O)C1CC(=O)Nc1ccc(F)cc1 (configuration not stated) | . | . | 15µM* | ? | .
